From PubChem BioAssay
For some assays here: Potency and affinity values are given separately. The source made the active and inactive calls. Unless noted, no rule for the calls is given here.

Assays:
[1] = antimalarial activity against Dd2 strain (AID 2302;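 active = growth inhibition above 50% at the single 2 µM test dose, taken to imply half-maximal potency below 2 µM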;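 also: 0% = DMSO untreated growth and 100% = chloroquine plus artemisinin killed control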); details: P. falciparum Dd2 in RBCs, LDH growth readout, 72 h; at 2 µM; hits give high values
[2] = HepG2 cytotoxicity, primary screen, cytotoxicity control for P. falciparum antimalarial project, cell-based, ATP luminescence (AID 2303;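 active = inhibition above 50%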;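 also: 0% = DMSO wells and 100% = digitonin-killed cells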); details: HepG2 viability, 24-48 h, at 10 µM, hits give high values
[3] = target: L-lactate dehydrogenase (Plasmodium falciparum (isolate CDC / Honduras)) (UniProt Q27743); experiment: PfLDH activity inhibition – cell lysate, 3D7 strain, counter-screen for P. falciparum growth inhibition project (AID 2304);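 also: 0% = vehicle and 100% = reference inhibitor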; details: P. falciparum 3D7 crude extract, LDH APAD/NBT absorbance; at 2 µM; hits give high values
Chain of L-lactate dehydrogenase (Plasmodium falciparum (isolate CDC / Honduras)) (Q27743 whole entry, looked up): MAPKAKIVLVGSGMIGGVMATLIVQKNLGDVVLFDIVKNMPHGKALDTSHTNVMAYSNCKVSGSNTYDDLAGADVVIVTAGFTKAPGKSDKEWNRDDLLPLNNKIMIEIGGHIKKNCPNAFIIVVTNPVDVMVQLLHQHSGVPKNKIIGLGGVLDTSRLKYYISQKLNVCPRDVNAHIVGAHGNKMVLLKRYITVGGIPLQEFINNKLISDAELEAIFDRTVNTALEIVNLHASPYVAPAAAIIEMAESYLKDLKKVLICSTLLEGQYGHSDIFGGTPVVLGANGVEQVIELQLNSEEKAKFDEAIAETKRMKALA

[4] = inhibition of 3D7 malaria parasite growth – strain 3D7 (AID 2306);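 also: 0% = DMSO wells and 100% = chloroquine plus artemisinin control wells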; details: P. falciparum 3D7 erythrocytic growth, LDH absorbance, 72 h; at 2 µM; hits give high values
[5] = target: Calcium-dependent protein kinase 1 (Plasmodium falciparum (isolate 3D7)) (UniProt P62344); experiment: PfCDPK1 kinase inhibitors, biochemical, TCAMS library (AID 1159585; cut-off not given, nearly all actives have IC50 up to about 0.98 µM;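 also: inhibitors leave more ATP so luminescence rises with inhibition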); details: recombinant PfCDPK1, Kinase-Glo ATP depletion luminescence
Chain of Calcium-dependent protein kinase 1 (Plasmodium falciparum (isolate 3D7)) (P62344 whole entry, looked up): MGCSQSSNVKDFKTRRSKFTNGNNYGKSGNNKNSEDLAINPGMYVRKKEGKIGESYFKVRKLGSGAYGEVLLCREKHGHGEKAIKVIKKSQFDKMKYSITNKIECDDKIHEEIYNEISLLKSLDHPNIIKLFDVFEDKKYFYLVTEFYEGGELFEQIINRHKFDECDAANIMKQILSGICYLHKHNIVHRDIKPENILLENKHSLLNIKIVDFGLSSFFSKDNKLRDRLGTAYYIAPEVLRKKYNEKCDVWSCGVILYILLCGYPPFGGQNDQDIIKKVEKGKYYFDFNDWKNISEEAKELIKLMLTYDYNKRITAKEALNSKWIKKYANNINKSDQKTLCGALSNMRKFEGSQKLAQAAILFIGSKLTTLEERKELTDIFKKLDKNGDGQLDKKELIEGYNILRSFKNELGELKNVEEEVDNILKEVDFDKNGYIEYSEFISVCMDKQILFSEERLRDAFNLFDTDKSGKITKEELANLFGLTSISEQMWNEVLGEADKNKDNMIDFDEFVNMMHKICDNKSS

[6] = target: Plasmodium falciparum protein kinase 6 (PK6, PF3D7_1337100) (UniProt Q8IDW1); experiment: PfPK6 kinase inhibitors, biochemical, TCAMS library (AID 1159586); details: recombinant PfPK6, Kinase-Glo ATP depletion luminescence
Chain of Plasmodium falciparum protein kinase 6 (PK6, PF3D7_1337100) (Q8IDW1 1-305): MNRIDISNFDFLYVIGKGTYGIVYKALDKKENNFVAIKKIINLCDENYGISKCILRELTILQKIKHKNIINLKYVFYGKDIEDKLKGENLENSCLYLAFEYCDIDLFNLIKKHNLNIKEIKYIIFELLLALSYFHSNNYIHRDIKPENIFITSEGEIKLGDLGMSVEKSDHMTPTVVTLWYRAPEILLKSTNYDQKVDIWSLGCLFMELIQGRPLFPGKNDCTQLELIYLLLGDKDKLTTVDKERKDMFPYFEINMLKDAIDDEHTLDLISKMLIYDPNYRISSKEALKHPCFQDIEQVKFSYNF

[7] = target: Protein kinase 7 (PK7), Plasmodium falciparum 3D7 (PF3D7_0213400) (UniProt Q7YTF7); experiment: inhibition of Plasmodium PK7 catalytic activity – biochemical, TCAMS antimalarial set, Kinase-Glo luminescence (AID 1159587); details: recombinant PfPK7, Kinase-Glo ATP depletion luminescence
Chain of Protein kinase 7 (PK7), Plasmodium falciparum 3D7 (PF3D7_0213400) (Q7YTF7 1-343): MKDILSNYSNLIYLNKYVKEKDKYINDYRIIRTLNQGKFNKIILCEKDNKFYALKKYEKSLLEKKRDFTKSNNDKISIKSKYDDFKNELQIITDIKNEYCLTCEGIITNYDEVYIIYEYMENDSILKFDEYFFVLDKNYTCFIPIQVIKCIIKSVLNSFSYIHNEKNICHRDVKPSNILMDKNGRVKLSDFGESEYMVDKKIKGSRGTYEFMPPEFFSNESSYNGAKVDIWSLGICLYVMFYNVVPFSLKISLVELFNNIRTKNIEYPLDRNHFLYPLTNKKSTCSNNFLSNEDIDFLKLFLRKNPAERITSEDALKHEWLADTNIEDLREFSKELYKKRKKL

[8] = target: Calcium-dependent protein kinase 4 (Plasmodium falciparum (isolate 3D7)) (UniProt Q8IBS5); experiment: PfCDPK4 kinase inhibitors, biochemical, TCAMS library (AID 1159588; cut-off not given, nearly all actives have IC50 up to about 0.91 µM); details: recombinant PfCDPK4, Kinase-Glo ATP depletion luminescence
Chain of Calcium-dependent protein kinase 4 (Plasmodium falciparum (isolate 3D7)) (Q8IBS5 whole entry, looked up): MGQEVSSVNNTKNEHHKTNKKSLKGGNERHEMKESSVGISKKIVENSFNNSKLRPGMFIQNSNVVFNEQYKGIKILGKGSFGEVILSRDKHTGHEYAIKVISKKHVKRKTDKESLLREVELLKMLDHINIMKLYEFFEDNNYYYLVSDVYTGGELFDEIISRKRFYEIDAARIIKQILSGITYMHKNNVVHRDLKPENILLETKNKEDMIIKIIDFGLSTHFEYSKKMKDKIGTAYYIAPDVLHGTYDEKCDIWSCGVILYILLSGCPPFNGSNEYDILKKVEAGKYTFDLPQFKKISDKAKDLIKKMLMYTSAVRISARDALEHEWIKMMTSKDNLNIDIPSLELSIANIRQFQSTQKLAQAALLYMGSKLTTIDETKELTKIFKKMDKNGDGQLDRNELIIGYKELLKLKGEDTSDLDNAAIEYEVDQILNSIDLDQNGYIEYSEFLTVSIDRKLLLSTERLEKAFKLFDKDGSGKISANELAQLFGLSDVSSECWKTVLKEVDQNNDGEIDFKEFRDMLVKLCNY

O=C(Nc1ccc(-c2nc3ccccc3[nH]2)cc1)c1ccc(S(=O)(=O)N2CCCCC2)cc1
inactive: growth inhibition [1] 6% | inhibition [2] 23% | inhibition [3] 2% | outcome [5] | outcome [6] | outcome [7] | outcome [8]
active: growth inhibition [4] 95%

O=C(Nc1ccc([N+](=O)[O-])cc1)Nc1cc(C(F)(F)F)ccc1F
inactive: growth inhibition [1] 46% | inhibition [2] 8% | inhibition [3] -4% | outcome [5] | outcome [6] | outcome [7] | outcome [8]
active: growth inhibition [4] 89%

COc1ccc2[nH]cc(C3CCN(CCCCNC(=O)c4ccc(NC(=O)c5ccc(Cl)cc5)cc4)CC3)c2c1
active: growth inhibition [4] 98%
inactive: growth inhibition [1] 16% | inhibition [2] 17% | inhibition [3] 3% | outcome [5] | outcome [6] | outcome [7] | outcome [8]

O=C(Nc1cccc(C(F)(F)F)c1)c1cccc(S(=O)(=O)NC2CCN(CC3CCCCC3)C2)c1 (stereo not given)
inactive: growth inhibition [1] 45% | inhibition [2] 37% | inhibition [3] -1% | outcome [5] | outcome [6] | outcome [7] | outcome [8]
active: growth inhibition [4] 101%

Cn1c(=O)c2nc(-c3ccc(Cl)cc3)nnc2n(CCCC#N)c1=O
inactive: inhibition [2] 6% | inhibition [3] 6% | outcome [5] | outcome [6] | outcome [7] | outcome [8]
active: growth inhibition [1] 98% | growth inhibition [4] 99%

CCCNCc1ccc(-c2ccc(CN(CCOC)C(=O)CCc3ccc(OC)cc3)cc2)nc1
active: growth inhibition [4] 98%
inactive: growth inhibition [1] 29% | inhibition [2] 11% | inhibition [3] -1% | outcome [5] | outcome [6] | outcome [7] | outcome [8]

Cn1c(=N)n(CC(=O)OCc2ccc(OCc3ccccc3)cc2)c2ccccc21
inactive: inhibition [2] 5% | inhibition [3] -5% | outcome [5] | outcome [6] | outcome [7] | outcome [8]
active: growth inhibition [1] 74% | growth inhibition [4] 100%

COc1ccc2nccc(NN=Cc3ccc(Cl)cc3)c2c1
inactive: inhibition [2] 9% | inhibition [3] -1% | outcome [5] | outcome [6] | outcome [7] | outcome [8]
active: growth inhibition [1] 72% | growth inhibition [4] 101%

CCCN1CCC=C(c2cccc(Nc3nccc(Nc4cc(OC)ccc4C)n3)c2)C1
inactive: growth inhibition [1] 35% | inhibition [2] 15% | inhibition [3] -1% | outcome [5] | outcome [6] | outcome [7] | outcome [8]
active: growth inhibition [4] 88%

CCCCCCOc1ccc(C(=O)N(Cc2ccccc2)c2c(-c3ccccc3)nc3cc(C)ccn23)cc1
inactive: inhibition [2] -8% | inhibition [3] 3% | outcome [5] | outcome [6] | outcome [7] | outcome [8]
active: growth inhibition [1] 96% | growth inhibition [4] 95%

C=CCc1cc(Br)ccc1OCCCOc1c(N)nc(N)nc1N
active: growth inhibition [4] 92%
inactive: growth inhibition [1] 0% | inhibition [2] 47% | inhibition [3] 4% | outcome [5] | outcome [6] | outcome [7] | outcome [8]

CC(C)c1ncc(-c2ccncc2)c(C2CCC(CNC(=O)c3ccncc3)CC2)n1 (stereo not given)
active: growth inhibition [4] 85%
inactive: growth inhibition [1] 49% | inhibition [2] -6% | inhibition [3] 4% | outcome [5] | outcome [6] | outcome [7] | outcome [8]

COc1cccc(Nc2c(C(N)=O)cnc3ccc(-c4ccccc4)cc23)c1
active: growth inhibition [1] 99% | growth inhibition [4] 98%
inactive: inhibition [2] 2% | inhibition [3] -2% | outcome [5] | outcome [6] | outcome [7] | outcome [8]

O=C(Nc1ccc(Cl)c(Cl)c1)N1CCC(NCc2cccc([N+](=O)[O-])c2)CC1
active: growth inhibition [4] 97%
inactive: growth inhibition [1] 12% | inhibition [2] 8% | inhibition [3] 2% | outcome [5] | outcome [6] | outcome [7] | outcome [8]

COc1cc(C)ccc1N1CCN(CCCCNC(=O)c2ccc(NC(=O)c3ccc(Cl)cc3)cc2)CC1
inactive: growth inhibition [1] 31% | inhibition [2] 30% | inhibition [3] 4% | outcome [5] | outcome [6] | outcome [7] | outcome [8]
active: growth inhibition [4] 99%

N[C@@H](Cc1ccc(O)cc1)C(=O)NC(c1ccccc1)c1c(O)ccc2ccccc12 (stereo not given in full)
inactive: inhibition [2] 6% | inhibition [3] 2% | outcome [5] | outcome [6] | outcome [7] | outcome [8]
active: growth inhibition [1] 95% | growth inhibition [4] 95%

CCN(CC)CCN(Cc1ccc(-c2ccc(C(F)(F)F)cc2)cc1)C(=O)Cn1c(CCc2ccc(F)cc2)nc(=O)c2sccc21
inactive: inhibition [3] -3% | outcome [5] | outcome [6] | outcome [7] | outcome [8]
active: growth inhibition [1] 90% | inhibition [2] 100% | growth inhibition [4] 99%

CS(=O)(=O)c1ccc(CNCc2cccc(-c3ccc(-c4nc5ccc(C(F)(F)F)cc5[nH]4)cc3)c2)cc1
inactive: inhibition [2] 31% | inhibition [3] 4% | outcome [5] | outcome [6] | outcome [7] | outcome [8]
active: growth inhibition [1] 96% | growth inhibition [4] 101%

COc1ccc2ncc(F)c([C@@H](O)CN3CCC(NCc4cc5c(cn4)OCCO5)CC3)c2c1
inactive: inhibition [2] -4% | inhibition [3] -7% | outcome [5] | outcome [6] | outcome [7] | outcome [8]
active: growth inhibition [1] 98% | growth inhibition [4] 100%

CCN(CC)CCN(Cc1ccc(-c2ccc(C(F)(F)F)cc2)cc1)C(=O)Cn1c(CCc2ccc(F)c(F)c2F)nc(=O)c2cccnc21
active: growth inhibition [4] 89%
inactive: growth inhibition [1] 20% | inhibition [2] 29% | inhibition [3] -3% | outcome [5] | outcome [6] | outcome [7] | outcome [8]

O=C(Nc1ccc(N2CCCCC2)c(Cl)c1)c1ccco1
inactive: inhibition [2] -1% | inhibition [3] -6% | outcome [5] | outcome [6] | outcome [7] | outcome [8]
active: growth inhibition [1] 95% | growth inhibition [4] 96%

Cc1cccc2[nH]c(-c3ccc(-c4cccc(NC(=O)C(C)CN(C)C)c4)s3)nc12 (stereo not given)
active: growth inhibition [1] 69% | growth inhibition [4] 92%
inactive: inhibition [2] 12% | inhibition [3] 0% | outcome [5] | outcome [6] | outcome [7] | outcome [8]

CN(C)CCNC(=O)c1ccc2c(c1)ncn2-c1cc(OCc2ccccc2C(F)(F)F)c(C(N)=O)s1 (tested in a mixture with another compound)
active: growth inhibition [4] 90%
inactive: growth inhibition [1] 8% | inhibition [2] -9% | inhibition [3] 1% | outcome [5] | outcome [6] | outcome [7] | outcome [8]

CC(=O)Nc1ccc(NC(=O)c2cc(-c3ccc(C)cc3O)n[nH]2)cc1
active: growth inhibition [1] 78% | growth inhibition [4] 101%
inactive: inhibition [2] -3% | inhibition [3] -6% | outcome [5] | outcome [6] | outcome [7] | outcome [8]

Cc1c(-c2cccc(C(C)(C)NCCCN3CCCCC3)c2)cnc(N)c1C
inactive: growth inhibition [1] 2% | inhibition [2] 5% | inhibition [3] -1% | outcome [5] | outcome [6] | outcome [7] | outcome [8]
active: growth inhibition [4] 95%

CCCOc1ccc(C(=O)Nc2nonc2-c2ccc(OC)c(OC)c2)cc1
active: growth inhibition [1] 97% | growth inhibition [4] 99%
inactive: inhibition [2] -9% | inhibition [3] 5% | outcome [5] | outcome [6] | outcome [7] | outcome [8]

N#Cc1ccc(CN2CCC(NC(=O)c3ccc(-c4nnc(-c5cccc6ccccc56)o4)cc3)CC2)cc1
active: growth inhibition [4] 98%
inactive: growth inhibition [1] 14% | inhibition [2] 37% | inhibition [3] -2% | outcome [5] | outcome [6] | outcome [7] | outcome [8]

CCN(CC)CCN(Cc1ccc(-c2ccc(C(F)(F)F)cc2)cc1)C(=O)Cn1cc(Cc2cnn(C)c2)c(=O)nc1/C=C/c1cccc(F)c1F
active: growth inhibition [1] 98% | growth inhibition [4] 95%
inactive: inhibition [2] 11% | inhibition [3] -2% | outcome [5] | outcome [6] | outcome [7] | outcome [8]

CC(=O)c1ccc(-c2cccc3c(CC(=O)Nc4ccc5nccc(N6CCN(C)CC6)c5c4)cccc23)cc1
inactive: inhibition [2] 3% | inhibition [3] -11% | outcome [5] | outcome [6] | outcome [7] | outcome [8]
active: growth inhibition [1] 96% | growth inhibition [4] 101%

COc1ccc(F)cc1-c1cccc(CNC2CCN(CC3Cn4c(=O)ccc5ccc(F)c3c54)CC2)c1 (stereo not given)
active: growth inhibition [4] 100%
inactive: growth inhibition [1] 27% | inhibition [2] 46% | inhibition [3] 1% | outcome [5] | outcome [6] | outcome [7] | outcome [8]

N#Cc1ccc(NC(=NCc2ccc(Cl)cc2Cl)Nc2cccc(Cl)c2Cl)c(O)c1
inactive: inhibition [2] 3% | inhibition [3] -6% | outcome [5] | outcome [6] | outcome [7] | outcome [8]
active: growth inhibition [1] 75% | growth inhibition [4] 97%

Nc1c(I)cc(C(=O)Nc2ccc3nc4c(c(N)c3c2)CCCC4)cc1I
inactive: inhibition [2] 40% | inhibition [3] 2% | outcome [5] | outcome [6] | outcome [7] | outcome [8]
active: growth inhibition [1] 99% | growth inhibition [4] 100%

NC(=O)c1cnc2cc(-c3ccncc3)cc(Nc3ccc(NC(=O)C4CCCCC4)cc3)c2c1
active: growth inhibition [1] 99% | inhibition [2] 58% | growth inhibition [4] 98%
inactive: inhibition [3] 0% | outcome [5] | outcome [6] | outcome [7] | outcome [8]

Cc1noc(C)c1-c1cccc(CNCc2cccc(-c3cccc(-c4nc5c(C)cccc5[nH]4)c3)c2)c1
inactive: inhibition [2] 15% | inhibition [3] 4% | outcome [5] | outcome [6] | outcome [7] | outcome [8]
active: growth inhibition [1] 66% | growth inhibition [4] 102%

COCC(C)n1c(SCC(=O)Nc2cc(C(F)(F)F)ccc2Cl)nc2ccccc2c1=O (stereo not given)
active: growth inhibition [1] 96% | growth inhibition [4] 97%
inactive: inhibition [2] 3% | inhibition [3] 6% | outcome [5] | outcome [6] | outcome [7] | outcome [8]

O=C(OCc1ccccc1)N1CCc2c([nH]c3ccccc23)C1CCC(F)(F)F (stereo not given)
inactive: inhibition [2] 0% | inhibition [3] 3% | outcome [5] | outcome [6] | outcome [7] | outcome [8]
active: growth inhibition [1] 81% | growth inhibition [4] 94%

Cc1cccc2[nH]c(-c3ccc(-c4cccc(CNCCc5ccncc5)c4)cc3)nc12
inactive: inhibition [2] 28% | inhibition [3] 2% | outcome [5] | outcome [6] | outcome [7] | outcome [8]
active: growth inhibition [1] 95% | growth inhibition [4] 101%

S=C(NCCc1ccccc1)Nc1ccc2ncsc2c1
active: growth inhibition [4] 96%
inactive: growth inhibition [1] 3% | inhibition [2] -20% | inhibition [3] -3% | outcome [5] | outcome [6] | outcome [7] | outcome [8]

CC(C)N1CCC(N(Cc2ccc(-c3ccc(C(F)(F)F)cc3)cc2)C(=O)Cn2c(CCc3cccc(F)c3F)cc(=O)c3c2CCC3)CC1
inactive: inhibition [2] 30% | inhibition [3] -7% | outcome [5] | outcome [6] | outcome [7] | outcome [8]
active: growth inhibition [1] 62% | growth inhibition [4] 100%

COC(=O)C1(NC(=O)c2ccc(-n3nc(C)c(-c4ccccc4)c3N)cc2)CCCC1
inactive: inhibition [2] 9% | inhibition [3] -5% | outcome [5] | outcome [6] | outcome [7] | outcome [8]
active: growth inhibition [1] 81% | growth inhibition [4] 96%
